Records with an inconclusive call do not appear. A number with no mark means an inactive call. Calls follow the shape of the dose curve; as a rule, active = well fitted activation curve with a large enough effect; inconclusive = small, poorly fitted or top-dose-only effect; inactive = flat fitted curve, though single readings scatter.
experiment: Cellular Toxicity (caspase-3) Hek293 (AID 664); conditions: HEK293 caspase-3 activation, DMSO = 0%, 100 µM tamoxifen = 100%; at 92.2 µM (top of the series);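 also: cells exposed to compound for 16 h at 37 °C before readout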
From the text: NIH Chemical Genomics Center [NCGC]
NIH Molecular Libraries Screening Centers Network [MLSCN]
National Institutes of Environmental Health Sciences [NIEHS]
National Toxicology Program [NTP]
We have developed a 1536-well cell-based assay for quantitative high throughput screening (qHTS) against a number of cell lines to determine in vitro caspase 3/7 of small molecules. This particular assay uses the Hek 293 cell line which is derived from human embryonic kidney cells.
NCGC Assay Protocol Summary:
The Caspase-Glo 3/7 assay (Promega) is a homogeneous method to measure caspase-3 and caspase-7 activities in cultured cells. The quantitation of caspase 3/7 activity is based on the cleavage of a peptide-aminoluciferin substrate. After caspase cleaves the substrate the free aminoluciferin is liberated and serves as the substrate of luciferase, which generates the light. The luminescent signal is proportional to amount of caspase 3/7 activity present.
Using the Caspase-Glo 3/7 assay, the amount of caspase 3/7 activity was measured in the Hek 293 cell line with complete culture medium following compound treatment for 16 hours. The assay was performed in opaque white 1536-well plates. In the screen, tamoxifen and doxorubicin were used as positive controls. Library compounds were measured for their ability to cause the activation of caspase 3/7 in the cell line, as reflected by an increase in luminescence signal, in a concentration-dependent manner. Data were normalized to the controls for basal activity (DMSO only) and 100% stimulation (100 uM tamoxifen). AC50 values were determined from concentration-response data modeled with the standard Hill equation.
qHTS protocol for caspase 3/7 assay in Hek 293 cells
[Step] [Parameter] [Value] [Description]
2. Time; 5 hr; 37 °C incubation
4. Controls; 23 nL; Tamoxifen 0.23 uM to 100 uM & Doxorubicin 7.0 pM to 100 uM
5. Time; 16 hr; 37 °C incubation
6. Reagent; 5 uL; Caspase-Glo 3/7 reagent
7. Time; 20 min; Room Temperature
8. Detection; Luminescence; Viewlux plate reader
Keywords: caspase 3/7, apoptosis, Hek 293 cell line, luminescence, NTPHTS, NTPHTS_NCGC, NIEHS, EPA, DSSTox, MLSMR, MLSCN, NIH Roadmap, qHTS, NCGC

Row | Compound | caspase-3 activation [%]
1 | O=[N+]([O-])c1ccccc1CCl | 0.434
2 | O=[N+]([O-])c1cc(Cl)c(Cl)cc1Cl | -4.07
3 | c1ccc(P(c2ccccc2)c2ccccc2)cc1 | -0.936
4 | Cc1ccc(N)cc1C | 0.308
5 | BrCCc1ccccc1 | 0.126
6 | O=P(OCCCl)(OCCCl)OCCCl | 4.86
7 | c1ccc2c(c1)CCNC2 | -0.664
8 | N#CCCC#N | 1.14
9 | CCCCC(=O)Cl | -0.249
10 | C(CCOCC1CO1)COCC1CO1 (stereo not given) | 0.467
11 | O=[N+]([O-])c1ccc(O)c([N+](=O)[O-])c1 | -5.23
12 | CCOC(=O)C1OC1(C)c1ccccc1 (stereo not given) | 1.59
13 | OCCCCO | -2.02
14 | CN(C)C(=O)Cl | -0.876
15 | Cc1cc(-c2ccc(N)c(C)c2)ccc1N | -2.85
16 | Cc1ccc(N)cc1Cl | 0.465
17 | CN(C)c1ccc(N=Nc2ccccc2)cc1 | -8.79
18 | CCCCC(CC)COC(=O)c1ccc(C(=O)OCC(CC)CCCC)c(C(=O)OCC(CC)CCCC)c1 (stereo not given) | 16.8
19 | Nc1ccc(Cc2ccc(N)c(Cl)c2)cc1Cl | 1.19
20 | OCCOCCO | 3.16

Row | Compound | caspase-3 activation [%]
21 | Nc1ccc([N+](=O)[O-])cc1N | 0.611
22 | C=C(C)CCl | -0.774
23 | COc1c(C(C)(C)C)cc([N+](=O)[O-])c(C)c1[N+](=O)[O-] | 1.65
24 | Nc1ccccc1-c1ccccc1 | 1.72
25 | O=C(O)C(Br)CBr (stereo not given) | 1.8
26 | O=C(Cl)c1ccccc1F | 1.06
27 | CCOP(=S)(OCC)Oc1nc(Cl)c(Cl)cc1Cl | 2.26
28 | CC(C)OC(=O)Cc1ccccc1 | 0.719
29 | Cc1ccc(N)cc1N | 0.128
30 | CC(C)(C)C(O)(CCc1ccc(Cl)cc1)Cn1cncn1 (stereo not given) | 3.2
31 | CC(C#N)CCC#N (stereo not given) | 0.584
32 | Oc1cc(Cl)cc(Cl)c1 | -1.48
33 | C1CC2OC2CC1C1CO1 (stereo not given) | -2.81
34 | CCC(Cl)[N+](=O)[O-] (stereo not given) | -0.0531
35 | C[N+](=O)[O-] | -0.684
36 | Brc1cccc(-c2ccccc2)c1 | -1.08
37 | CCOC(=O)CBr | 1.06
38 | CCOC(=O)CC(SP(=O)(OC)OC)C(=O)OCC (stereo not given) | 1.27
39 | Clc1ccc(Cl)c(Cl)c1 | 0.169
40 | CN(C)C(=O)Nc1cccc(C(F)(F)F)c1 | 0.171

From PubChem BioAssay (NCATS)
